PubChem BioAssay (EPA / NIEHS)
Records with an inconclusive call do not appear. Active and inactive are the calls of the source. Rule for the calls, unless noted: active = hit-call score of the fitted dose curve at least 0.9, where 1 is the maximum; inactive = score below 0.9.

Columns and labels:
[1] = ACEA_ER_80hr: ACEA Biosciences xCELLigence Real-Time Cell Analysis on Estrogen Receptor Agonism for Proliferation (AID 2282667; active = hit-call score of the fitted dose curve at least 0.9, where 1 is the maximum); conditions: T47D proliferation, impedance (xCELLigence), 80 h
Procedure, shortened: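 T47D human breast cells were seeded on electrode plates, monitored overnight, then exposed continuously to compounds in eight-point 1:4 dilutions from 100 uM (max 0.5% DMSO). Impedance-based growth was read at 80 h, fitted upward relative to DMSO.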

[2] = APR_HepG2_CellCycleArrest_24hr: Apredica 24-hour HepG2 Assay for Cell Cycle Arrest (AID 2282905); conditions: imaging, actives raise or lower the signal;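 note: cell cycle arrest scored as ratio of 2N to 4N nuclear DNA content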
Procedure, shortened: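 Compounds at 0.39–200 uM (0.5% DMSO) for 24 h, then fixed and Hoechst 33342 stained. Cell-cycle analysis of nuclear DNA content by high-content imaging, fitted bidirectionally versus DMSO.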

[3] = APR_HepG2_NuclearSize_24hr: Apredica 24-hour HepG2 Assay for Nuclear Size (AID 2282907); conditions: high-content imaging, actives raise or lower the signal
Procedure, shortened: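 HepG2 cells exposed 24 h to compounds at 0.39–200 uM (0.5% DMSO), fixed, Hoechst 33342 stained and imaged at 20x; nuclear diameter measured by automated image analysis, fitted bidirectionally against DMSO controls.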

[4] = APR_HepG2_CellLoss_24hr: Apredica 24-hour HepG2 Assay for Cell Loss (AID 2282908); conditions: high-content imaging;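 for AC50: fit in both directions so a hit may be cell loss or gain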
Procedure, shortened: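 HepG2 cells exposed 24 hr to 0.39–200 uM compound in duplicate at 0.5% v/v final DMSO. Cells fixed in 3.7% formaldehyde and Hoechst 33342-stained. Cell number came from nuclear imaging at 20x. Bidirectional fit versus DMSO.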

[5] = APR_HepG2_MicrotubuleCSK_24hr: Apredica 24-hour HepG2 Assay for Microtubule CSK Stabilty (AID 2282909); conditions: HepG2 microtubule cytoskeleton imaging, actives raise or lower the signal
Procedure, shortened: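 HepG2 cells were treated 24 hr with compound at 0.39–200 uM in duplicate (0.5% DMSO final), then fixed and permeabilized. Alpha-tubulin immunofluorescence was imaged by high-content microscopy, with bidirectional fitting against DMSO and taxol as positive control.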

[6] = APR_HepG2_MitoticArrest_24hr: Apredica 24-hour HepG2 Assay for Mitotic Arrest (AID 2282910); conditions: high-content imaging, actives raise or lower the signal
Procedure, shortened: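 HepG2 cells, 24 h exposure at 0.39-200 uM (10 concentrations, duplicate, 0.5% DMSO). Fixed, stained for phospho-histone H3 with Hoechst; imaged by high-content microscopy, bidirectional fit versus DMSO.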

[7] = APR_HepG2_MitoMass_24hr: Apredica 24-hour HepG2 Assay for Mitochondrial Mass (AID 2282912); conditions: high-content imaging, actives raise or lower the signal
Procedure, shortened: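 HepG2 cells exposed 24 hr to 0.39–200 uM compound, 0.5% v/v DMSO, in duplicate. Stained before fixation with 250 nM MitoTracker Red CMXRos for 30 min, then imaged at 20x with Hoechst nuclei. Fitted in both directions against DMSO.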

[8] = APR_HepG2_p53Act_24hr: Apredica 24-hour HepG2 Assay for p53 Activation (AID 2282913); conditions: high-content imaging, actives raise or lower the signal;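 note: p53 protein immunofluorescence averaged per cell in HepG2 with Hoechst nuclei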
Procedure, shortened: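 HepG2 cells exposed 24 hr to compounds at 0.39–200 uM (10 concentrations, duplicate), final DMSO 0.5% v/v. After formaldehyde fixation and Triton permeabilization, p53 was immunolabeled (sheep anti-p53, Cy5 secondary) with Hoechst 33342 nuclear counterstain, then imaged by high-content fluorescence microscopy.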

[9] = APR_HepG2_CellCycleArrest_72hr: Apredica 72-hour HepG2 Assay for Cell Cycle Arrest (AID 2282914); conditions: high-content imaging, actives raise or lower the signal
Procedure, shortened: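 HepG2 cells were exposed to compounds at 0.39–200 uM (0.5% v/v DMSO final, duplicates) for 72 hr, fixed in 3.7% formaldehyde, permeabilized and stained with Hoechst 33342. Nuclear DNA content was quantified by high-content imaging; gain or loss of signal was fitted bidirectionally against DMSO.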

[10] = APR_HepG2_CellLoss_72hr: Apredica 72-hour HepG2 Assay for Cell Loss (AID 2282915); conditions: high-content imaging
Procedure, shortened: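 HepG2 cells exposed 72 h to compound at 0.39–200 uM (10 concentrations, duplicate) in 0.5% DMSO. Fixed with 3.7% formaldehyde and Hoechst 33342-stained. Imaged at 20x; nuclear count gives cell number, fitted bidirectionally versus DMSO.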

[11] = APR_HepG2_P-H2AX_72hr: Apredica 72-hour HepG2 Assay for H2AX Phosphorylation (AID 2282916); conditions: imaging, actives raise or lower the signal;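 note: phospho-histone H2A.x immunostain intensity per cell marking DNA damage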
Procedure, shortened: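 HepG2 cells treated 72 h at 0.39–200 uM, 0.5% DMSO final, duplicates. Formaldehyde-fixed, Triton-permeabilised, immunostained for phospho-H2A.x with Hoechst; fluorescence imaged at 20x, bidirectional fit versus DMSO.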

[12] = APR_HepG2_MitoMembPot_72hr: Apredica 72-hour HepG2 Assay for Mitochondrial Membrane Potential (AID 2282917); conditions: imaging, actives raise or lower the signal
Procedure, shortened: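 HepG2 cells dosed 72 hr with compound at 0.39–200 uM in duplicate, 0.5% v/v DMSO final. Mitochondria stained with 250 nM MitoTracker Red CMXRos for 30 min before formaldehyde fixation, imaged by high-content fluorescence; bidirectional fit versus DMSO.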

[13] = APR_HepG2_MitoticArrest_72hr: Apredica 72-hour HepG2 Assay for Mitotic Arrest (AID 2282918); conditions: high-content imaging, actives raise or lower the signal
Procedure, shortened: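 HepG2 cells were exposed for 72 hr to compound at 0.39–200 uM (10 concentrations, duplicate) in 0.5% v/v DMSO, fixed in 3.7% formaldehyde, immunostained for phospho-histone H3 with Hoechst 33342 and imaged by high-content fluorescence; bidirectional fits versus DMSO.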

[14] = APR_HepG2_MicrotubuleCSK_72hr: Apredica 72-hour HepG2 Assay for Microtubule CSK Stabilty (AID 2282919); conditions: HepG2 microtubule cytoskeleton, high-content imaging, actives raise or lower the signal
Procedure, shortened: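 HepG2 cells were exposed 72 hr to compound at 0.39–200 uM in duplicate (0.5% DMSO final), then fixed and permeabilized. Alpha-tubulin immunofluorescence was imaged by high-content microscopy, with bidirectional fitting against DMSO and taxol as positive control.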

[15] = APR_HepG2_P-H2AX_24hr: Apredica 24-hour HepG2 Assay for H2AX Phosphorylation (AID 2282920); conditions: high-content imaging, actives raise or lower the signal
Procedure, shortened: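 HepG2 human liver cells were exposed for 24 hr to compounds at 0.39–200 uM in duplicate, with 0.5% v/v DMSO final. Fixed cells were immunostained for phospho-histone H2A.x plus Hoechst 33342, imaged by HCS fluorescence, and fitted bidirectionally against DMSO.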

[16] = APR_HepG2_StressKinase_72hr: Apredica 72-hour HepG2 Assay for Stress Kinase (AID 2282921); conditions: HepG2 stress kinase (phospho-c-Jun) imaging, actives raise or lower the signal
Procedure, shortened: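 HepG2 cells treated 72 hr with 0.39–200 uM compound, 0.5% v/v DMSO, duplicate wells. After formaldehyde fixation and Triton permeabilization, stained with anti-phospho-c-Jun (1:500) and Cy3 secondary, imaged at 20x. Fitted in both directions against DMSO.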

[17] = APR_HepG2_StressKinase_24hr: Apredica 24-hour HepG2 Assay for Stress Kinase (AID 2282922); conditions: HepG2 stress kinase (phospho-c-Jun) imaging, actives raise or lower the signal
Procedure, shortened: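 HepG2 cells exposed 24 h to 0.39–200 uM compound in duplicate (0.5% v/v DMSO final). Cells fixed in 3.7% formaldehyde, permeabilized and immunostained for phospho-c-Jun; read by high-content fluorescence imaging, fitted bidirectionally against DMSO.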

[18] = APR_HepG2_p53Act_72hr: Apredica 72-hour HepG2 Assay for p53 Activation (AID 2282923); conditions: high-content imaging, actives raise or lower the signal;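 note: average cellular p53 protein immunofluorescence intensity in HepG2 cells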
Procedure, shortened: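 HepG2 cells exposed 72 h to 0.39–200 uM in 0.5% DMSO, duplicates. Fixed, permeabilized cells immunostained for p53 (Cy5) with Hoechst; imaged at 20x, fluorescence analyzed bidirectionally against DMSO.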

[19] = APR_HepG2_MitoMass_72hr: Apredica 72-hour HepG2 Assay for Mitochondrial Mass (AID 2282924); conditions: high-content imaging, actives raise or lower the signal;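 note: MitoTracker Red CMXRos stain intensity per cell imaged as mitochondrial mass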
Procedure, shortened: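 HepG2 cells dosed 72 hr at 0.39–200 uM (0.5% DMSO), in duplicate. MitoTracker Red CMXRos 250 nM loaded 30 min before formaldehyde fixation; high-content fluorescence imaging, bidirectional fit versus DMSO.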

[20] = APR_HepG2_MitoMembPot_24hr: Apredica 24-hour HepG2 Assay for Mitochondrial Membrane Potential (AID 2282911); conditions: imaging, actives raise or lower the signal
Procedure, shortened: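 HepG2 human liver cells were exposed 24 hr to compounds at 0.39–200 uM (final DMSO 0.5% v/v) in duplicate. MitoTracker Red CMXRos (250 nM, 30 min) was loaded before formaldehyde fixation; fluorescence was imaged by ArrayScan HCS and fitted bidirectionally versus DMSO.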

Measured: AC50

CCCCCCCCCC
not listed: [20]
inactive: all other assays above

O=c1[nH]cnc2c1ncn2[C@H]1CC[C@@H](CO)O1
not listed: [8] | [18] | [20]
inactive: all other assays above

CC(=O)c1ccccc1
not listed: [20]
inactive: all other assays above

CCCCCCCC1CCC(=O)O1 (configuration not stated)
not listed: [2] | [3] | [5] | [9] | [14]
inactive: all other assays above

CC(C)CC(C)O (configuration not stated)
not listed: [8] | [18] | [20]
inactive: all other assays above

CC(C)CCCCCCOC(=O)C1CCCCC1C(=O)OCCCCCCC(C)C (configuration not stated)
not listed: [8] | [18] | [20]
inactive: all other assays above

O=C1CN(N=Cc2ccc([N+](=O)[O-])o2)C(=O)N1
inactive: [1] | [6] | [7] | [12] | [16] | [17]
active: [4] 33.6 µM | [8] 58.6 µM | [10] 41.9 µM | [11] 65.2 µM | [13] 58.3 µM | [15] 56.7 µM | [18] 46.8 µM | [19] 90.5 µM

Cc1ccc(S(=O)(=O)NC(=O)NN2CCCCCC2)cc1
not listed: [8] | [18] | [20]
inactive: all other assays above

c1ccc2c(c1)-c1cccc3c1c-2cc1ccccc13
active: [4] 5.87 µM | [6] 15.5 µM | [7] 8.67 µM | [9] 2.38 µM | [10] 7.58 µM | [11] 0.0391 µM | [19] 0.0391 µM
not listed: [8] | [18] | [20]
inactive: all other assays above
